TEAD-YAP block = TEAD-YAP interaction inhibition, primary screen, TEAD-YAP interaction inhibitor project, luminescence, HEK-TIYL cells; inhibition, % at 9.12 µM; TEAD-Gal4/YAP UAS-luciferase luminescence; 1.4% of 640,000 active; AID 1259422, 2018; in the data active = inhibition above about 32%;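 note: 0% = median of test compound wells and 100% = reference inhibitor wells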
GPR151 activ = activators of human GPR151, primary screen, cell-based, PathHunter beta-arrestin, luminescence. G-protein coupled receptor 151 (Homo sapiens), Q8TDV0. PathHunter beta-arrestin GPR151 cells. activation, % at 11.2 µM. 1% of 650,000 active. AID 1508602, 2020; in the data active = activation above about 4.9%;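 note: 0% = median of compound wells and 100% = cells with positive control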
MITF inh = MITF inhibitors, primary screen, biochemical, AlphaScreen, human. AID 1259374, 2018. 0.91% of 650,000 active. inhibition, % at 2.6 µM. AlphaScreen MITF homodimerization, bead proximity signal; in the data active = inhibition above about 50%;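 note: 0% = vehicle wells with protein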
FBW7 act = FBW7 E3 ligase activators, primary screen, biochemical, AlphaScreen, human; normalized activity (activation), % at 26.1 µM; 0.13% of 650,000 active; AlphaScreen FBW7–phospho-cyclin E peptide binding, activator screen; in the data active = normalized activity above about 1.9%;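 note: purified mutant Fbw7 with reduced substrate affinity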
Target sequence (Q969H0 whole entry, looked up): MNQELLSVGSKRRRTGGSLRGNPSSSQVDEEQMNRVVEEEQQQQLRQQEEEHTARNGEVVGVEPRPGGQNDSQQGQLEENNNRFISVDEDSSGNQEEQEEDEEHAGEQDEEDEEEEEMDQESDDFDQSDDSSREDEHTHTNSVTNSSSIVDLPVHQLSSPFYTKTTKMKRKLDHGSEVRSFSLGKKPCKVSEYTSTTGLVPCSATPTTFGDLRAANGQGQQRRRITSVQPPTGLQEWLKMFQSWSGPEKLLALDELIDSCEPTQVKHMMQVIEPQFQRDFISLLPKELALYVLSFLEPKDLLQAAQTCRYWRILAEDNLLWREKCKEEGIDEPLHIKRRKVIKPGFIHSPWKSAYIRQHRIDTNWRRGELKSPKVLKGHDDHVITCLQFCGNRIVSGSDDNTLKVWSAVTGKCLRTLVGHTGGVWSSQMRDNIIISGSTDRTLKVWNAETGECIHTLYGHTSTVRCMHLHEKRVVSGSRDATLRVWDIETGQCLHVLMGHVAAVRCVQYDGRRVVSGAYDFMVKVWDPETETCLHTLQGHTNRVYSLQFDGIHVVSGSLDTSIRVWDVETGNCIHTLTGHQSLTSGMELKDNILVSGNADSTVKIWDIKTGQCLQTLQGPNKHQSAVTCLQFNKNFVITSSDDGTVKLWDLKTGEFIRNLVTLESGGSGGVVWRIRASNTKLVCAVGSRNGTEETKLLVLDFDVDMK
Numbers without * were called inactive. In the library only some 3.4% were active in any assay of this set; here they are far more common.

SMILES | TEAD-YAP block | GPR151 activ | MITF inh | FBW7 act
CN1CCN(c2ccc(-c3nc4ccc(C(=O)NCCO)cc4s3)cc2)CC1 | 67* | -1 | -7 | 0
COc1ccc(CCN2CC3=C(C2=O)C(c2ccc(C)cc2)NC(=O)N3)cc1 (centres undefined) | 6 | -1 | 3 | 0
COC(=O)C1CCCCN1C(=O)COc1ccc(N2CCN(C3CCCCC3)CC2)nn1 (centres undefined) | -3 | 0 | -7 | 0
CCc1ccc(-c2cc(C(=O)N3CCN(c4ncccn4)CC3)c3ccccc3n2)s1 | 33* | 1 | -14 | 0
COc1ccc(-c2nsc3c(N4CCCC(C)C4)ncnc23)cc1 (centres undefined) | 86* | 1 | -5 | 0
COc1ccc(-c2cc(C(=O)N3CCN(c4ccccc4OC)CC3)c3ccccc3n2)cc1 | 41* | 1 | -12 | 0
CN(C)C1=C(Nc2ccc(Cl)c(Cl)c2)C(=O)c2ccccc2C1=O | -3 | -1 | 12 | 0
Cc1ccc(NC(=O)c2cc(S(=O)(=O)NCCC3=CCCCC3)ccc2F)cc1F | 34* | -3 | 16 | 1
Cc1ccc(S(=O)(=O)NCCNc2nc3cc4c(cc3cc2C#N)OCO4)cc1 | 3 | 1 | -15 | 0
Cc1nc2c(C(=O)NCC3CCCO3)cnn2c(C)c1Cc1ccc(F)cc1 (centres undefined) | 2 | 0 | 1 | 0
CCCOCCOC(=O)C1=C(C)NC2=C(C(=O)CCC2)C1c1ccc(F)c(F)c1 (centres undefined) | 17 | 0 | -3 | 1
Cc1ccc(N2C(=O)/C(=C/c3ccc(N(C)C)cc3)N=C2c2ccccc2F)c(C)c1 | 68* | 2 | -10 | 0
Cc1cc(C(=O)COc2ncnc3sccc23)c(C)n1Cc1cccs1 | 33* | -1 | -19 | 0
Cc1ccc(/C=C(/C#N)c2ccc3c(c2)OCO3)cc1[N+](=O)[O-] | -2 | -1 | 5 | 0
CC(c1ccccc1)c1ccc(O)c(O)c1 (centres undefined) | -5 | -2 | -6 | 0
CC(=O)N(C1=C(N2CCCCC2)C(=O)c2ccccc2C1=O)c1ccc(F)c(F)c1 | 6 | -3 | 34 | 0
OC(c1ccc(Cl)cc1)c1ccc(-n2ccnc2)cc1 (centres undefined) | 16 | 1 | -4 | 0
CC(C)c1ccc2oc(-c3cc(N)ccc3O)nc2c1 | 64* | -4 | 11 | 0
Cc1ccc(-c2cc(-c3ccccc3)no2)c(O)c1 | 52* | -5 | 6 | 0
O=C(COc1ccccc1)OCC(=O)c1ccc[nH]1 | 0 | -1 | -1 | 0
O=[N+]([O-])CC(c1ccccc1)c1c[nH]c2ccccc12 (centres undefined) | 46* | 0 | 0 | 0
CCOc1cc(C2CC(=O)Nc3cc(OC)c(OC)c(OC)c32)ccc1O (centres undefined) | -4 | 1 | -5 | 0
Cc1ccc(C(=O)Nc2ccc3c(c2)OCCO3)c(C)c1 | 89* | -5 | 2 | 0
Cc1csc(NC(=O)c2sc3nc4c(c(C(F)(F)F)c3c2N)CCCC4)n1 | 65* | 1 | 12 | 0
CC(C)NC(=O)c1cc(-c2ccc(O)cc2)on1 | 43* | -2 | 2 | 1
SMILES | TEAD-YAP block | GPR151 activ | MITF inh | FBW7 act
C[C@H](Nc1nccnc1-c1cccc(Cl)c1)c1ccccc1 | 9 | 1 | 2 | 0
Nc1cccc(-c2cnc3c(Nc4ccc(Cl)cc4)nccn23)c1 | 65* | -1 | 7 | 0
CC(=O)Oc1ccccc1C(=O)NCc1ccc(Cl)cc1 | 17 | 2 | -4 | 1
S=C(c1cn(CCOc2ccccc2)c2ccccc12)N1CCCC1 | -9 | 0 | -2 | 0
CCc1ccc(Nc2c(-c3ccccc3)c(=O)c2=O)cc1 | 56* | -1 | 0 | 0
FC(F)(F)c1cccc(CNc2nc(Nc3nccc4ccccc34)nc3c2ncn3-c2ccsc2)c1 | 32* | 1 | -3 | 0
Cc1ccc(NC(=O)C(=O)NCC2CCCN2S(=O)(=O)c2ccc(C)cc2)cc1 (centres undefined) | 4 | -1 | 8 | 1
COc1ccc(NC(=O)Cn2cc(C(=O)c3ccc(C)c(C)c3)c(=O)c3cc(F)ccc32)cc1 | 15 | 0 | 9 | 0
CC(C)CC(c1nnnn1C1CCCC1)N1CCN(C(=O)c2ccco2)CC1 (centres undefined) | 55* | 0 | -12 | 0
CC(C)n1cnc2c(NCc3nc4ccccc4[nH]3)nc(Nc3cccnc3)nc21 | 86* | -2 | 9 | 0
Cc1nnc(SCC(=O)Nc2ccc(Cl)c(Cl)c2)s1 | 18 | 0 | 10 | 0
CC(C)(C)NC(=O)c1cccc(NC(=O)c2cccc(O)c2)c1 | 34* | -1 | 14 | 0
COc1ccc(N2C(=O)/C(=C\c3ccc([N+](=O)[O-])o3)C(=O)NC2=S)cc1 | 5 | -1 | 79* | 0
Nc1c(C(=O)NCc2ccccc2)nnn1Cc1cccc(F)c1 | 3 | -1 | 25 | 1
FC(F)(F)c1ccc(Cn2cnc3c(NCc4nc5ccccc5[nH]4)nc(Nc4ccccc4)nc32)cc1 | 41* | 3 | 5 | 0
Cc1nc(C)n(-c2ccc(Nc3ncc4ccc(-c5cn[nH]c5)cc4n3)cc2)n1 | 73* | -1 | 11 | 0
Cc1oc(-c2ccccc2)cc1C(=O)N1CCN(c2ccc([N+](=O)[O-])c(N3CCCC3)c2)CC1 | 11 | 0 | 10 | 0
Clc1ccc(-c2c[n+]3c(n2-c2ccccc2)CCC3)cc1 | 12 | 0 | 2 | 0
O=C(N/N=C/c1cc2ccccc2cc1O)c1ccncc1 | 88* | 3 | 54* | -2
Cc1cccc(Nc2nc3ccccc3n3c(C)nnc23)c1 | -3 | 0 | -13 | 0
O=c1/c(=C/c2ccc(OCc3ccccc3)cc2)sc2nc(-c3ccc(Br)cc3)nn12 | -1 | 0 | 18 | 0
O=C(NCCCN1CCOCC1)c1ccc2nc(-c3ccco3)c(-c3ccco3)nc2c1 | 3 | 0 | 14 | -1
Nc1ccc(NC(=O)c2ccc(N)cc2)cc1 | 7 | -1 | 6 | 0
O=C(/C=C/c1ccccc1)OCCN1CCOCC1 | 0 | 0 | 9 | 1
Cc1cc(C(=O)COC(=O)c2n[nH]c3ccccc23)c(C)n1CC1CCCO1 (centres undefined) | 94* | -7 | -1 | 0
SMILES | TEAD-YAP block | GPR151 activ | MITF inh | FBW7 act
Oc1ccc(/C=N/c2nc3c(s2)CCCC3)cc1 | 4 | -2 | 17 | 1
COc1ccc(-c2cc(C(F)(F)F)n3nc(C(=O)N4CCN(c5cccc(Cl)c5)CC4)cc3n2)cc1 | -8 | -1 | -2 | 0
CCN(CC)c1ccc(C(=O)Nc2cc(C(=O)N3CCOCC3)ccc2N2CC3CC(C2)c2cccc(=O)n2C3)cc1 (centres undefined) | 69* | 0 | -2 | 0
COc1ccc(CCNC(=O)c2cccc(NCCN3CCOCC3)n2)cc1 | 4 | -1 | -4 | 0
O=C(/C=C/c1cccs1)c1ccc(N2CCOCC2)cc1 | 58* | -5 | 22 | 0
CN(CC(=O)Nc1ccccc1Br)S(=O)(=O)c1cccs1 | -3 | 1 | -2 | 5.8*
Cn1c(-c2ccccc2)cnc1NC(=O)c1ccccc1 | 57* | -1 | 4 | 0

Assay outcomes from PubChem BioAssay.
